Source: PubChem BioAssay
Shown are actives, neighbours in structure and some others; about 4.1% of the full set was active somewhere.
ALR H2O2 inh – blocks human ALR sulfhydryl oxidase activity; 3.8% of 290,000 active; P55789; AID 485317; inhibition, % (concentration not given with the values); purified ALR, DTT oxidation, H2O2 HRP-luminol luminescence;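 active means mean replicate inhibition above about 79%, with every replicate also reaching it, limit read from the data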
Env fusion inh – HIV envelope-mediated fusion inhibition; HeLa-JRFL Env/CEM21 cell fusion, luciferase; inhibition, % at 12.3 µM; 1.1% of 360,000 active; AID 651610;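 active means mean replicate inhibition score of at least 50 and every replicate individually at or above 50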
CASP6 VEID inh – blocks human caspase-6 cleavage activity. purified caspase-6, Z-VEID-R110 cleavage fluorescence. inhibition, % at 12.5 µM. 0.53% of 350,000 active;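 active means mean inhibition across replicates at least about 35%, with every replicate also reaching that limit, limit read from the data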
F508del corr – correctors of CFTR F508del function in bronchial epithelial cells; CFBE cells, YFP halide quenching; stimulated with forskolin plus potentiator P3; % fluorescence drop versus neutral controls; activity (quench increase), % at 7.58 µM; 0.36% of 350,000 active;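 active means mean added fluorescence quench of at least 8% versus neutral control, with both replicates also reaching 8%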;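 further: cells transiently co-express mutant CFTR-F508del with the halide-sensitive YFP; corrector assay measuring rescue of mutant channel to the surface after 24 h compound exposure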
PglD DTNB – PglD (C. jejuni) enzyme inhibition | purified PglD enzyme, DTNB colorimetric CoA detection | inhibition, % at 12.5 µM | 0.098% of 360,000 active | AID 602405; in the data active means inhibition above about 16%, passing the limit was not always enough
NSD2 HMT inh – blocks human histone methyltransferase NSD2 | O96028 | inhibition, % at 12.5 µM | AID 743445 | 0.54% of 310,000 active | NSD2 peptide methylation, AlphaScreen, 120 min; in the data active means inhibition above about 50%
Target sequence (O96028 whole entry, looked up): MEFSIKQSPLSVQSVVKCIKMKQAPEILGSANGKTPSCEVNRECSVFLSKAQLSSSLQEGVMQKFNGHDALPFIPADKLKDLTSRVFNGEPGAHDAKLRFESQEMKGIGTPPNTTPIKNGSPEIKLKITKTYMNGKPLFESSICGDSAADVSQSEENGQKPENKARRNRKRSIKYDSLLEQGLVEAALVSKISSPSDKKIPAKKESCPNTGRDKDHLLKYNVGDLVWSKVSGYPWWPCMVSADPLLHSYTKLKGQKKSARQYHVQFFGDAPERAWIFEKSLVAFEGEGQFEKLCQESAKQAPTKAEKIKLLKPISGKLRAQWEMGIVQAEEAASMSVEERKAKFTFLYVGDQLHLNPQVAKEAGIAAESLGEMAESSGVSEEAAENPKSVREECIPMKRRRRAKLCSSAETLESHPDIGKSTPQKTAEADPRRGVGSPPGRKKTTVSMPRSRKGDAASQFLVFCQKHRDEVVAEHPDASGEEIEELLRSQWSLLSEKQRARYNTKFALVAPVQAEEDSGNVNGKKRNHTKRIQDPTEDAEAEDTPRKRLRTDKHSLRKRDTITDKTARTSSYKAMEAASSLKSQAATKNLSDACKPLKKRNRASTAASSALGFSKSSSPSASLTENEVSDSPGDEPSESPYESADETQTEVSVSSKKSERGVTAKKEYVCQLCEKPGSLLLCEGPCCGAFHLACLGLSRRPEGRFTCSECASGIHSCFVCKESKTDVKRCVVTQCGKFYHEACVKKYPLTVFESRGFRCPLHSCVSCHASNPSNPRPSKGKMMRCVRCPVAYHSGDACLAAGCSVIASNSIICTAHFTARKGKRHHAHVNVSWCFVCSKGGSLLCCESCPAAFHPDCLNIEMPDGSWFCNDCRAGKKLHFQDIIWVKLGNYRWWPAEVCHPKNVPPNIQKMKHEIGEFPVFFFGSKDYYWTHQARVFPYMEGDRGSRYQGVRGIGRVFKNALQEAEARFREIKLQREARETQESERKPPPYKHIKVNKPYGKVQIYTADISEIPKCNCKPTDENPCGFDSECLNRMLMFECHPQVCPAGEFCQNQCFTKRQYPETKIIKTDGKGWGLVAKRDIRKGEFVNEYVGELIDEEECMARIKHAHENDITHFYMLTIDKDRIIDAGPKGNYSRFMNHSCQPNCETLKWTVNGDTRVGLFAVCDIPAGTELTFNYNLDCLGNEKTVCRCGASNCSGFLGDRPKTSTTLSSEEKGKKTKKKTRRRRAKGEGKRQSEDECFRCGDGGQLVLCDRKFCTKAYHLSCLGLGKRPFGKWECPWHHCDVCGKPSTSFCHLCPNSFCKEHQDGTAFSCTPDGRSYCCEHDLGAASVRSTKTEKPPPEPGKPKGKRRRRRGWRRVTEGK
Each line names hits and unclear results; the compound was inactive in the other large screens; ! = not active in a repeat.

O=C(Nc1cccc(F)c1)N1CCCCN2[C@@H](CO)[C@H](c3ccc(C#Cc4ccccc4)cc3)[C@@H]2C1	F508del corr 8.9 (no result: ALR H2O2 inh, Env fusion inh, NSD2 HMT inh)
CCOc1ccc(NS(=O)(=O)c2cc(NC(=O)CCNC(=O)c3ccco3)ccc2OC)cc1	F508del corr 32 (no result: ALR H2O2 inh)
COc1cc(/C=N/NC(=O)c2ccc3c(c2)OCCO3)cc(Cl)c1O	ALR H2O2 inh 94
COc1ccc(/C=N/NC(=O)C(=O)N2CCCCCC2)cc1O	ALR H2O2 inh 83
C=CCc1cc(/C=C2/NC(=O)NC2=O)cc(OCC)c1O	none (no result: PglD DTNB)
CC(=O)Nc1ccc(SC[C@H](Cc2ccccc2)N2CC[C@@H](C(C)(C)C)CCC2=O)cc1	ALR H2O2 inh 99 (no result: NSD2 HMT inh)
CC(NS(C)(=O)=O)C(c1cccs1)N1CCN(c2ccccc2)CC1 (stereo not given)	ALR H2O2 inh 99 (no result: Env fusion inh, CASP6 VEID inh, F508del corr)
C[C@@H]1CN([C@@H](C)CO)C(=O)Cc2cc(NC(=O)Cc3cn(C)c4ccccc34)ccc2O[C@@H]1CN(C)CC1CC1	none (no result: ALR H2O2 inh, CASP6 VEID inh, NSD2 HMT inh)
COc1cccc(/C=C/C(=O)OCC(=O)NCC2CCCO2)c1 (stereo not given)	none (no result: CASP6 VEID inh, F508del corr)
CCCCN1CC(COCc2ccccc2)Oc2cccc(Oc3ccc(OC)cc3)c2S1(=O)=O (stereo not given)	none (no result: ALR H2O2 inh, NSD2 HMT inh)
C[C@@H]1CN([C@@H](C)CO)C(=O)c2cc(NC(=O)CCCN(C)C)ccc2O[C@H]1CN(C)S(=O)(=O)c1ccc(F)cc1	none (no result: ALR H2O2 inh, Env fusion inh, NSD2 HMT inh)
CC(=O)O[C@H]1C(=O)[C@]2(C)[C@H]([C@H](OC(=O)c3ccccc3)[C@]3(O)C[C@H](OC(=O)[C@H](O)[C@@H](NC(=O)c4ccccc4)c4ccccc4)C(C)=C1C3(C)C)[C@]1(OC(C)=O)CO[C@@H]1C[C@@H]2O	F508del corr 10 (no result: NSD2 HMT inh)
CCc1nnc2n1N=C(c1ccc(Br)cc1)CS2	none
CCCC#Cc1cnc2c(c1)C(=O)N([C@H](C)CO)C[C@@H](C)[C@@H](CN(C)C(=O)C1CCCCC1)O2	none (no result: ALR H2O2 inh, CASP6 VEID inh, PglD DTNB, NSD2 HMT inh)
CC(C)NC(=O)N(C)C[C@H]1OCCCC[C@H](C)Oc2ccc(NS(=O)(=O)c3ccc(Cl)cc3)cc2C(=O)N([C@@H](C)CO)C[C@@H]1C	none (no result: ALR H2O2 inh, NSD2 HMT inh)
Nc1ncnc2c1ncn2[C@@H]1O[C@H](CO)[C@@H](O)[C@H]1O	none (no result: CASP6 VEID inh, NSD2 HMT inh)
Cc1nc(N)[nH]c(=O)c1CCCNS(=O)(=O)c1ccc([N+](=O)[O-])cc1	F508del corr 8.1 (no result: ALR H2O2 inh)
CCCNC(=O)C[C@@H]1C[C@H]2c3cc(NC(=O)C4CCOCC4)ccc3O[C@H]2[C@H](CO)O1	none (no result: ALR H2O2 inh, NSD2 HMT inh)
Cc1sc(NC(=O)CSc2ncn(-c3ccccc3)n2)nc1-c1ccccc1	none (no result: CASP6 VEID inh, F508del corr)
O=C(O)c1ccccc1NS(=O)(=O)c1ccc(N/N=C/c2cccc(O)c2O)c([N+](=O)[O-])c1	CASP6 VEID inh 59.9 (no result: ALR H2O2 inh, Env fusion inh)
C[C@@H]1CN([C@H](C)CO)C(=O)Cc2cc(NC(=O)Nc3ccc4c(c3)OCO4)ccc2O[C@@H]1CN(C)Cc1ccc(Oc2ccccc2)cc1	none (no result: ALR H2O2 inh, NSD2 HMT inh)
N#CC(C#N)=C(Nc1ccc(F)cc1)SCc1cccc(Br)c1	Env fusion inh 65 (no result: ALR H2O2 inh, F508del corr)
COCCCNC(=O)c1sc2ncnc(N3CCc4ccccc4C3)c2c1C	Env fusion inh 78 (no result: CASP6 VEID inh, F508del corr)
Oc1ccc2cc(Br)ccc2c1CN1CCCC1	ALR H2O2 inh 76
COc1cc(-c2c(C#N)c(=O)[nH]c3c2c(C)nn3-c2ccccc2)ccc1O	ALR H2O2 inh 99 (no result: CASP6 VEID inh, F508del corr)
CC(/C=C1\SC(=S)N(CCCC(=O)Nc2ccc(C(=O)O)c(O)c2)C1=O)=C\c1ccccc1	ALR H2O2 inh 97 (no result: Env fusion inh, CASP6 VEID inh, F508del corr, PglD DTNB, NSD2 HMT inh)
CCc1nc2ccccc2c(C(=O)OCC(=O)Nc2cccc(S(=O)(=O)N3CCOCC3)c2)c1C	Env fusion inh 99.6 (no result: CASP6 VEID inh, F508del corr)
COc1cc(/C=N/Nc2ccccc2[N+](=O)[O-])cc(OC)c1O	none
CCN1[C@@H]2c3ccc(-c4ccccc4)c(=O)n3C[C@@H]2[C@@H](CO)[C@@H]1C(=O)NCc1ccccc1	none (no result: ALR H2O2 inh, Env fusion inh, NSD2 HMT inh)
C#CC1(O)CCC2C3CCC4=C(CCC(=O)C4)C3CCC21C (stereo not given)	Env fusion inh 62 (no result: ALR H2O2 inh)
Cc1ccc(-c2nc(-c3cccnc3)sc2CC(=O)O)cc1	ALR H2O2 inh 99 (no result: PglD DTNB, NSD2 HMT inh)
S=C(Nc1nc2c(s1)CCCC2)NC1CC1	ALR H2O2 inh 86
COC(=O)Cc1nnn2c1[C@@H](C)[C@@H](c1ccccc1Br)O[C@@H](C)C2	Env fusion inh 58.9 (no result: ALR H2O2 inh, PglD DTNB, NSD2 HMT inh)
CCNC(=O)C[C@H]1CC[C@@H]2[C@@H](COc3ccc(NS(C)(=O)=O)cc3C(=O)N2C)O1	none (no result: ALR H2O2 inh, NSD2 HMT inh)
O=C(Nc1ccc2c(c1)[C@@H]1C[C@H](CC(=O)N3CCOCC3)O[C@@H](CO)[C@@H]1O2)NC1CCCCC1	none (no result: ALR H2O2 inh, NSD2 HMT inh)
Cc1ccc(S(=O)(=O)Nc2ccc3c(c2)C(=O)N([C@H](C)CO)C[C@@H](C)[C@@H](CN(C)Cc2ccccc2)O3)cc1	none (no result: ALR H2O2 inh, NSD2 HMT inh)
Cc1ccc2c(c1)[C@H]1[C@H](CO2)[C@H](c2ccccc2)[C@]2(C)C(=O)N(CC3CCCO3)CC(=O)N12 (stereo not given in full)	Env fusion inh 110 (no result: NSD2 HMT inh)
O=C(NCSc1ccnc(SCNC(=O)c2ccccc2)n1)c1ccccc1	none (no result: Env fusion inh)
O=C(C[C@@H]1CC[C@@H](NC(=O)c2ccccc2)[C@H](CO)O1)Nc1ccc(-c2ccccc2)cc1	none (no result: ALR H2O2 inh, NSD2 HMT inh)
COc1ccc(-c2nc(NC(=O)C3CCN(c4nc5ccccc5o4)CC3)sc2C)cc1	Env fusion inh 67 (no result: ALR H2O2 inh, CASP6 VEID inh, F508del corr, NSD2 HMT inh)
